From PubChem BioAssay (NCI)
This is part of a sample that, as a whole, favours compounds with a hit. Of some 83,000 tested, about 20% had one in any assay.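 48-hour exposure, single concentration, 96-well plates; percent growth endpoint where 0 means no net growth. Active: below 10.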 Activity calls are given as the source filed them.

What follows are compounds tested on UACC-62 melanoma (assay: NCI-60 one-dose screen, 48 h (100 = growth as untreated, 0 = no growth, -100 = all killed)). Details: 10 µM unless noted.
Method: Growth inhibition of the UACC-62 human tumor cell line is measured as a screen for anti-cancer activity. Cells are grown in 96 well plates and exposed to the test compound for 48 hours. Compounds are tested at a single concentration, which is 10^-5 M for most compounds. The reported endpoint is percent growth (GI% or GIPRCNT), where numbers from 0 - 100% represent growth inhibition, and numbers from -100% - 0 represent cell death. For example, a value of 40 represents 60% growth inhibition. A value of 0 means no net growth occurred over the course of the experiment. A value of -40 indicates 40% of cells at the beginning of the experiment died by the end of the experiment. A value of -100 means all cells are dead at the end of the experiment.
NCI-60 Human Tumor Cell Lines Screen was performed using the standard one-dose NCI protocol, which is described in more detail at https://dtp.cancer.gov/discovery_development/nci-60/default.htm.
Compounds with GIPRCNT values below 10 were considered active. Activity score was based on GIPRCNT using the following formula: […]
Score is 0 for GIPRCNT values of 100 or above, 50 for GIPRCNT values of 0, and 100 for GIPRCNT values of -100.

Q: For CCOc1ccccc1Cn1ccnc1CCc1c(Cl)c(O)cc(O)c1C(=O)OC, which growth is on record?
A: 92.1% (inactive)

Q: Nc1nc2ccc(-c3nc4ccc5[nH]ncc5c4c4c3CCCC4)cc2s1 was tested. Which growth did it give?
A: 102% (inactive)

Q: For C1CCC([PH+](C2CCCCC2)C2CCCCC2[PH+](C2CCCCC2)C2CCCCC2)CC1.[Au].[CH-]1CCCCC1C1CCCC[N-]1 (stereo not given), which growth is on record?
A: -79.7% (active)

Q: With COc1ccc(/C=C/C(=O)c2cc3c(N)c(C(=O)Nc4cccc5ccccc45)sc3nc2C)cc1 as the compound, how does the growth read?
A: 21.3% (inactive)

Q: COc1ccc(-c2nn(-c3cccc(Cl)c3)cc2-c2cc(-c3ccc(Br)cc3)nc(N)n2)cc1 was tested. Which growth did it give?
A: 85% (inactive)

Q: With COCCn1cc(-c2csc(-c3cn(C)c4ccc(Br)cc34)n2)c2cccnc21 as the compound, how does the growth read?
A: 70.5% (inactive)

Q: With Cc1cc(C(=O)Nc2ncc(Cc3cccc(C(F)(F)F)c3)s2)c2ccccc2n1 as the compound, how does the growth read?
A: 9.95% (active)

Q: With Cn1ccnc1C(=O)/C=C/c1ccc(CC(=O)Nc2cc(C(F)(F)F)cc(C(F)(F)F)c2)cc1 as the compound, how does the growth read?
A: 67.5% (inactive)

Q: Cn1cc(-c2csc(-c3cn(C(=O)OC(C)(C)C)c4ccc(Br)cc34)n2)c2ccnc(Cl)c21 was tested. Which growth did it give?
A: 96.1% (inactive)

Q: Which growth does the source give for C#CCNC(=O)[C@H](CC)[C@H]1CC[C@H](C)[C@H]([C@@H](C)[C@H](O)[C@H](C)C(=O)[C@H](CC)C2O[C@]3(C=CC(=O)[C@]4(CC[C@@](C)([C@H]5CC[C@](O)(CC)[C@H](C)O5)O4)O3)[C@H](C)C[C@@H]2C)O1 (stereo not given in full) here?
A: 41.3% (inactive)

Q: CCOC(=O)C(=O)C(C(=O)OCC)c1ccccc1 (stereo not given) was tested. Which growth did it give?
A: 109% (inactive)

Q: Clc1ccc(/C=N\N=C\c2ccc(Cl)c(Cl)c2)cc1Cl was tested. Which growth did it give?
A: 84.1% (inactive)

Q: With O=C(N/N=C/c1ccc(Cl)cc1)c1[nH]c2ccc(Cl)cc2c1-c1ccccc1 as the compound, how does the growth read?
A: 30.7% (inactive)

Q: How did the growth turn out when Cc1nc2sc(C(=O)Nc3cccc4ccccc34)c(N)c2cc1C(O)c1ccccc1 (stereo not given) was run?
A: 17.8% (inactive)

Q: For CCC(C(=O)[C@@H](C)[C@@H](O)[C@H](C)[C@@H]1O[C@@H]([C@@H](CC)C(=O)ONC(=O)c2ccccc2)CC[C@@H]1C)[C@H]1O[C@]2(C=CC(=O)[C@]3(CC[C@@](C)([C@H]4CC[C@](O)(CC)[C@H](C)O4)O3)O2)[C@H](C)C[C@@H]1C (stereo not given in full), which growth is on record?
A: -24.5% (active)

Q: Which growth does the source give for O=C(CSc1oc(-c2ccccc2)nc1S(=O)(=O)c1ccccc1)Nc1ccc(F)cc1 here?
A: 66.4% (inactive)

Q: For O=C1c2c(c3c4ccccc4[nH]c3c3ccc4ccccc4c23)C(=O)N1CCN1CCNCC1, which growth is on record?
A: 82% (inactive)

Q: N#CC1=C(c2ccccc2)Nc2c(c(-c3ccc(Cl)cc3)nn2-c2ccccc2)C12C(=O)Nc1ccc(Cl)cc12 (stereo not given) was tested. Which growth did it give?
A: 66% (inactive)

Q: Which growth does the source give for O=C(Nc1nc2ccc(C(=O)N3CCN(/C=C/c4ccccc4)CC3)cc2s1)c1ccc(NCCc2ccccc2)c([N+](=O)[O-])c1 here?
A: 58.3% (inactive)

Q: Which growth does the source give for CC(=O)c1c(C)nc(SCC(=O)Nc2cccc(O)c2)n1-c1ccc(Cl)cc1 here?
A: 75.3% (inactive)

Q: How did the growth turn out when Fc1ccc(CNc2c3ccccc3nc3ccccc23)c(F)c1 was run?
A: 59.1% (inactive)

Q: With N#CSc1c[nH]c2cccc(/C=C/C(=O)/C=C(/C=C/c3cccc4[nH]cc(SC#N)c34)OB(F)F)c12 as the compound, how does the growth read?
A: -50.5% (active)

Q: COc1cc2ncnc(Nc3ccc(F)c(Cl)c3)c2cc1OCC(=O)N1CCN(c2ccccc2)CC1 was tested. Which growth did it give?
A: 92.8% (inactive)

Q: Which growth does the source give for CS(=O)(=O)Nc1cc(-c2ccc3ncnc(Nc4ccc5c(cnn5Cc5cccc(F)c5)c4)c3c2)cnc1Cl here?
A: -8.95% (active)

Q: How did the growth turn out when O=S(=O)(NCCCNc1nccc(-c2c(-c3ccc(F)c(O)c3)nc3occn23)n1)c1ccc(Cl)cc1 was run?
A: 11.7% (inactive)

Q: How did the growth turn out when CCCCCC(/C=N\NC(=S)N/N=C/C(=C/c1ccccc1)CCCCC)=C\c1ccccc1 was run?
A: 56.8% (inactive)

Q: How did the growth turn out when N#Cc1c(-c2ccccc2)cc(-c2ccc(Nc3nc(Nc4ccc(Cl)cc4)nc(Nc4ccc(Cl)cc4)n3)cc2)nc1N was run?
A: 54.5% (inactive)

Q: Which growth does the source give for CC(=O)N1N=C(c2ccc(Nc3nc(Nc4ccccc4)nc(Nc4ccccc4)n3)cc2)CC1c1cccc([N+](=O)[O-])c1 (stereo not given) here?
A: 84% (inactive)

Q: Which growth does the source give for CN1C(=O)/C(=C\c2nc([P+](c3ccccc3)(c3ccccc3)c3ccccc3)c(N3CCOCC3)o2)SC1=S here?
A: -3.31% (active)

Q: With O=C1Nc2ccccc2/C1=C/c1cccn1CCCCn1c2ccccc2c(=O)c2ccccc21 as the compound, how does the growth read?
A: 51.8% (inactive)

Q: With CN(C)Cc1ccc(O)c(C(=O)O)c1 as the compound, how does the growth read?
A: 104% (inactive)

Q: Which growth does the source give for c1cnc2c(-c3nc4ccc5[nH]ncc5c4c4c3CCCC4)c[nH]c2c1 here?
A: 45.8% (inactive)

Q: How did the growth turn out when OCCn1cc(-c2nc(-c3c[nH]c4ncccc34)cs2)c2cc(F)ccc21 was run?
A: 63.3% (inactive)

Q: For O=S(=O)(NCCNc1nccc(-c2c(-c3ccc(F)c(O)c3)nc3occn23)n1)c1ccc(Cl)cc1, which growth is on record?
A: 23.9% (inactive)

Q: O=C(CSc1nnc(-c2cnccn2)n1-c1ccccc1)c1ccc(Cl)cc1 was tested. Which growth did it give?
A: 84.9% (inactive)

Q: How did the growth turn out when CSc1nc(N)c(NS(=O)(=O)c2ccc(C(C)=O)cc2)c(=O)[nH]1 was run?
A: 98.3% (inactive)

Q: COc1cc2c(cc1OC)C(C)N(S(N)(=O)=O)CC2 (stereo not given) was tested. Which growth did it give?
A: 95.4% (inactive)

Q: Which growth does the source give for C=C1C(=O)O[C@H]2[C@H]1CC/C(COC(=O)C(=O)c1cn(C)c3ccc(Cl)cc13)=C\CC[C@@]1(C)O[C@@H]21 here?
A: -82.5% (active)

Q: With C=C1CC[C@@H]2[C@](C)(COC(C)=O)[C@H](OC(C)=O)CC[C@@]2(C)[C@@H]1CC(Nc1ccc(S(=O)(=O)Nc2ncccn2)cc1)C1=CCOC1=O (stereo not given in full) as the compound, how does the growth read?
A: 3.93% (active)

Q: Which growth does the source give for CCOC(=O)C/C(=N\Nc1cc(=O)[nH]c2ccc(Br)cc12)C(=O)OCC here?
A: 90.6% (inactive)
